Compounds without any hit were thinned out: in the full panel of roughly 79,000, 15% have a hit. No stated cut-off is given here; in the data, active means growth inhibition above about 70%; inactive means the rest.
How the values were obtained:
[1] = NCI Yeast Anticancer Drug Screen. Data for the rad50 strain (AID 155);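 further: 0% = growth of vehicle-only cultures of the same strain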; conditions: S. cerevisiae rad50 strain growth inhibition; at 50.0 µM; hits give high values
Method in brief: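 DNA repair mutant yeast, compound exposure, growth read-out; inhibition is taken relative to vehicle.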

[2] = NCI Yeast Anticancer Drug Screen. Data for the mec2-1 strain (AID 157); conditions: S. cerevisiae mec2-1 strain, at 50.0 µM, hits give high values
Method in brief: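 Yeast mec2-1 mutant treated with compound. Readout: growth inhibition vs vehicle controls.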

[3] = NCI Yeast Anticancer Drug Screen. Data for the sgs1 mgt1 strain (AID 161);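 further: 0% = growth of cultures given vehicle only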; conditions: S. cerevisiae sgs1 mgt1 strain, at 50.0 µM, hits give high values
Method in brief: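 Test agents were incubated with a DNA-repair-mutant yeast strain. Growth was then read and compared against vehicle-treated controls.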

[4] = NCI Yeast Anticancer Drug Screen. Data for the cln2 rad14 strain (AID 165);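 further: 0% = growth equal to vehicle treated cultures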; conditions: S. cerevisiae cln2 rad14 strain, at 50.0 µM, hits give high values
Method in brief: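 cln2 rad14 yeast strain; compound exposure; growth inhibition read vs vehicle controls.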

[5] = NCI Yeast Anticancer Drug Screen. Data for the bub3 strain (AID 167); conditions: S. cerevisiae bub3 mutant strain, at 50.0 µM, hits give high values
Method in brief: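 In this screen, a yeast mutant lacking normal mitotic checkpoint function is challenged with compound. Relative growth versus vehicle gives the inhibition value.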

[6] = NCI Yeast Anticancer Drug Screen. Data for the mlh1 rad18 strain (AID 175); conditions: S. cerevisiae mlh1 rad18 strain growth inhibition; at 50.0 µM; hits give high values
Method in brief: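 Yeast w/ defined DNA-repair lesions; compound exposure; growth vs vehicle controls → % inhibition.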

Measured: growth inhibition

C=C(C)c1ccc(F)cc1
inactive: [1] 3.9% | [2] -7.5% | [3] -1.65% | [4] 4.2% | [5] -2.05% | [6] 0.55%

CCCCCCCC(=O)C(C)C
inactive: [1] 7.55% | [2] 5.85% | [3] 11.8% | [4] 4.4% | [5] 9.6% | [6] 4.35%

CCOC(=O)CCC1CCCCC1
inactive: [1] -1.1% | [2] -8.15% | [3] -19.4% | [4] 0.65% | [5] -3.2% | [6] 8.15%

CC1(C)O[C@@H]2C[C@H]3[C@@H]4C[C@H](F)C5=CC(=O)C=C[C@]5(C)[C@@]4(F)[C@@H](O)C[C@]3(C)[C@]2(C(=O)CO)O1
inactive: [1] -1.8% | [2] -25.6% | [3] 0.25% | [4] -4.75% | [5] -57.8% | [6] -8.35%

C/[N+]([O-])=C/c1ncc([N+](=O)[O-])n1CCO
inactive: [1] 4.05% | [2] 5.9% | [3] 7.95% | [4] 25.1% | [5] -3.5% | [6] 25.6%

Cc1ccc2occ(/C=N/NC(N)=S)c(=O)c2c1
inactive: [1] -11.4% | [2] -2.7% | [3] 12.3% | [4] 0.6% | [5] 1.2% | [6] 0.8%

COc1cc(NCC(C#N)C#N)ccc1N=Nc1ccc([N+](=O)[O-])cc1
inactive: [1] 25.9% | [2] 26.4% | [3] 10.5% | [4] 18.8% | [5] 12.7% | [6] 48.9%

CCN1CC(C(=O)NC(C)C(=O)O)Cc2ccccc21 (centres undefined)
inactive: [1] 7.2% | [2] -1.25% | [3] 9.15% | [4] -31% | [5] 1.45% | [6] -8%

COC1=C(C)C(=O)C2=C(C1=O)C1C3CC4=C(C(=O)C(OC)=C(C)C4=O)C(CNC(=O)C(C)O)N3C(C#N)C(C2)N1C (centres undefined)
inactive: [1] 15.9% | [2] 0.85% | [3] 8.9% | [4] 32.8% | [5] -3.45% | [6] 41.5%

COC1(NS(=O)(=O)c2ccc(C)cc2)CC1
inactive: [1] -43.8% | [2] -25.2% | [3] -12.1% | [4] -39.1% | [5] 10.4% | [6] -3.85%

CC1OC(Cc2ccccc2)OC1C (centres undefined)
inactive: [1] 12.4% | [2] 13.8% | [3] 16.7% | [4] 0.4% | [5] 12.6% | [6] 9.9%

Cc1cc(Cl)cc(CN(Cc2ccccc2)Cc2cc(Cl)cc(C)c2O)c1O
inactive: [1] 1.3% | [2] -3.55% | [3] 18.2% | [4] 25.7% | [5] 2% | [6] -6.8%

CCC1=C(C)/C(=C/c2[nH]c(C)cc2C)N=C1C
inactive: [1] 5.5% | [2] 0.95% | [3] 3.65% | [4] -54.6% | [5] 0.25% | [6] 12.2%

Cn1c(-c2ccc(/C=N/N=C(N)N)cc2)c[n+]2ccccc12
inactive: [1] 8.85% | [2] 4.3% | [3] 4% | [4] 0.8% | [5] -3.85% | [6] 32.5%

Cn1cc(C(=O)c2ccccc2)c2ccccc2c1=O
inactive: [1] 41.5% | [2] -4.4% | [3] 23.8% | [4] 8.25% | [5] 31.9% | [6] 16.4%

O=C(Cl)c1cc(-c2ccc(Cl)cc2)nc2c(-c3ccccc3)cccc12
inactive: [1] -4.05% | [2] 9.15% | [3] -9.4% | [4] -38.5% | [5] -0.35% | [6] 8.5%

O=C1C2C3CC(C4C5C=CC(C5)C34)C2C2C3CC(C12)C1C2C=CC(C2)C31 (centres undefined)
inactive: [1] -19.1% | [2] -15.9% | [3] -24% | [4] 17.8% | [5] -9.15% | [6] -24.4%

Cc1cn(C2CCN(CC3COC(C)(C)O3)O2)c(=O)[nH]c1=O (centres undefined)
inactive: [1] -13.5% | [2] -11.9% | [3] -26.3% | [4] -24.9% | [5] -5.35% | [6] -19.6%

NC(CCSc1ccccc1)C(=O)O (centres undefined)
inactive: [1] -0.7% | [2] 8.35% | [3] -9.85% | [4] -34.5% | [5] -29.3% | [6] -5.45%

O=C(O)c1ccc(Br)cc1C(=O)O
inactive: [1] 7.6% | [2] 3.6% | [3] 1.5% | [4] 4.35% | [5] 4.65% | [6] -1.6%

Cc1ccc([Si](C)(C)c2ccccc2)cc1
inactive: [1] -2.4% | [2] 13.6% | [3] -2.65% | [4] 7.7% | [5] 9.7% | [6] 4.9%

CCCCCCCCC(C)c1cccc(C(C)CCCCCCCC)c1O (centres undefined)
inactive: [1] 33% | [2] 14.6% | [3] 10.5% | [4] 22.2% | [5] 14.8% | [6] 2.6%

CC1C(=O)CCC2C1(C)CCC1C2(C)CCC2(C)C3CC(C)(C)CCC3(C)CCC12C (centres undefined)
inactive: [1] 18.4% | [2] -9.05% | [3] 17.4% | [4] 9.2% | [5] 22.9% | [6] 16.8%

CC1(C)OC(C(O)CO)C(C2COC(=S)O2)O1 (centres undefined)
inactive: [1] 1.45% | [2] 15.9% | [3] 8.45% | [4] 33.5% | [5] 12.6% | [6] -1.8%

CNC(=O)CNC(=O)C(Cc1ccc(NC(=O)CCCCC(C)=O)cc1)NC(=O)C(CCC(=O)OCc1ccccc1)NC(=O)OC(C)(C)C (centres undefined)
inactive: [1] -19.6% | [2] -23.6% | [3] -26.1% | [4] 0% | [5] -30.1% | [6] -17.1%

CC(=O)OCC(CO)(CO)COC(C)=O
inactive: [1] 8.25% | [2] 8.65% | [3] -16.2% | [4] 7.45% | [5] -3.7% | [6] -6.7%

CC(I)CNc1ccc(C(=O)O)c(O)c1 (centres undefined)
inactive: [1] 3.7% | [2] -4.9% | [3] 6.15% | [4] 1% | [5] 11.6% | [6] -11.9%

C(=C\C(SCc1ccccc1)SCc1ccccc1)/c1ccccc1
inactive: [1] -43% | [2] -60% | [3] -27.8% | [4] 3.55% | [5] -7.2% | [6] -35.6%

C=C1CC2(CC(c3ccccc3Cl)OC(c3ccccc3Cl)C2)OC1=O (centres undefined)
inactive: [1] 27.2% | [2] 47.2% | [3] 23.2% | [4] 33.2% | [5] 20.7% | [6] 18.8%

CCN(CC)c1ccc(N=C2C=C(C(=O)Nc3ccc(C(=O)O)cc3)C(=O)c3ccccc32)c(C)c1
inactive: [1] -10.2% | [2] -25% | [3] -16.9% | [4] 0.9% | [5] -0.65% | [6] -18.2%

O=C(O)C1C2C3CCC(C3)C12 (centres undefined)
inactive: [1] 2.7% | [2] 16.4% | [3] 8.2% | [4] 34.6% | [5] -4.9% | [6] 1.95%

Cc1cc(=O)c2c(ccc3c(=O)cc(C)[nH]c32)[nH]1
inactive: [1] -56.8% | [2] -21.2% | [3] -14.3% | [4] -52.2% | [5] -3.1% | [6] 3.25%

C[N+]1(C)CCN(S(=O)(=O)c2ccccc2)c2ccccc21
inactive: [1] -10.1% | [2] -13.4% | [3] -4.35% | [4] -7.95% | [5] -19.6% | [6] -18.4%

CCCCOC(=O)NC(=O)c1cn(CCSCCOC(=O)NCCCCCCNC(=O)OCCSCCn2cc(C(=O)NC(=O)OCCCC)c(=O)[nH]c2=O)c(=O)[nH]c1=O
inactive: [1] -15.2% | [2] -12.5% | [3] -9.55% | [4] 2.15% | [5] -15.9% | [6] -15.4%

Cn1c(=O)c2[nH]c(SCC(=O)O)nc2n(C)c1=O
inactive: [1] 7.45% | [2] 0.95% | [3] 3.35% | [4] -21.4% | [5] 7.6% | [6] -3.65%

CC1(C)C2=CCCC(=O)[C@@]2(C)CC[C@@H]1O
inactive: [1] -4.15% | [2] 4.65% | [3] -4.9% | [4] -26.1% | [5] 1.55% | [6] 3.35%

CCOC(=O)C1(C(=O)OCC)CCCCC1=O
inactive: [1] 13.2% | [2] -15.2% | [3] -22.9% | [4] 11.2% | [5] -46.6% | [6] -1.1%

CCCCC(CC)COC(=O)CSC#N (centres undefined)
inactive: [1] -6.7% | [2] -7.55% | [3] -9.85% | [4] -15.6% | [5] 2.05% | [6] -15.1%

CCOC(=O)C(=CNc1cccc(N)n1)C(=O)OCC
inactive: [1] -3.35% | [2] -17.9% | [3] 28% | [4] -8.55% | [5] 20.4% | [6] 5.75%

Reference: PubChem BioAssay (NCI)
